TGFb SMAD3 inh: TGF-b pathway inhibition; HepG2 CAGA-GFP TGF-b/SMAD3 reporter, GFP fluorescence, 18 h; TGF-beta stimulated, 500 pg/mL final; Potency, µM (titrated, usually from 46.1 µM), inactives show at the highest dose activity, negative = inhibition, actives largely listed as inhibitors; actives 1.2% (n = 410,000); AID 588855; note: potency is the fitted concentration of half-maximal effect; % is set by controls: 0 for no effect and ±100 for the full control effect; nearly all actives have a fitted effect of over 65% in size
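TGF-beta reporter screen: HEPG2 CAGA-GFP, 1% FBS, 500 pg/mL TGF-beta final, 18 h; per-cell GFP summed per well; curves fitted and categorized by class.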
Giardia kill: Giardia lamblia killing; actives 0.15% (n = 340,000); Giardia lamblia trophozoite viability; AID 540267; activity change, % at 7.66 µM, hits read low; in the data active = activity change below about -80%; inconclusive = between about -30% and that limit;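 note: parasites exposed to compound for two days anaerobically before the ATP read; % is set by controls: 0 for no effect and ±100 for the full control effect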
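Compounds were tested on trophozoites seeded at 100 cells/well and held 48 hrs at 37 deg C anaerobically. An ATP-based luminescent kit measured the remaining live cells.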
IL-1B inflam inh: inhibitors of inflammasome signaling (IL-1 beta secretion); activity change, % at 57.5 µM; actives 4.7% (n = 360,000); THP-1 LPS/ATP IL-1B secretion, AlphaLISA, 16 h; stronger effect = lower value; in the data active = activity change below about -50%; inconclusive = mostly about -30% to -49%; note: % is set by controls: 0 for no effect and ±100 for the full control effect
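THP-1 cells pretreated 1 hr with compounds (up to 57.5 uM final), then stimulated with LPS (250 ng/mL final) plus ATP (1.25 mM final); secreted IL-1B measured by AlphaLISA after 16 hr, decreased signal indicating inhibition.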
HepG2 tox: HepG2 cytotoxicity, counter-screen for TGF-b inhibitors. HepG2 CAGA-GFP viability, ATP luminescence, 18 h. Potency, µM (top dose mostly 46.1 µM), for inactives: at the highest dose activity change, negative = cytotoxicity, most hits filed as cytotoxic. actives 0.76% (n = 410,000); note: potency is the fitted concentration of half-maximal effect
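HepG2 CAGA-GFP cells (1000/well, DMEM with 1% FBS) received compound, then TGF-beta at 500 pg/mL final, and were incubated 18 hours at 37 degrees C. Viability was read by CellTiter-Glo luminescence. Media-only wells were set as complete cell-killing and DMSO as no toxicity.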
HT1080-NT tox: kills 2HG-producing HT-1080-NT fibrosarcoma cells | actives 1.6% (n = 360,000) | HT-1080-NT fibrosarcoma viability, CellTiter-Glo ATP luminescence, 48 h | AID 686970 | Potency, µM (top dose mostly 46.1 µM), inactives show at the highest dose activity, negative = less viability, actives largely listed as cytotoxic;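 note: NT is the 2HG producing partner of a matched IDH1 knockdown line; potency is the fitted concentration of half-maximal effect; 0% = DMSO-treated cells and -100% = media-only wells without cells; nearly all actives have a fitted effect of over 55% in size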
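Luminescent CellTiter-Glo readout after 48 hours of compound exposure at 37 degrees C defined viability of HT-1080-NT cells. Activity was normalized to DMSO wells and cell-free media wells; concentration-response curves were fitted and assigned curve classes.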
HT1080 IDH1KD tx: kills HT-1080 cells with IDH1 knockdown; HT-1080 IDH1 knockdown viability, ATP luminescence, 48 h; Potency, µM (top dose mostly 46.1 µM), inactives show at the highest dose activity, negative = toxicity, actives largely listed as cytotoxic; actives 2% (n = 360,000);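 note: potency is the fitted concentration of half-maximal effect; 0% = DMSO wells and -100% = cell-free medium wells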
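HT-1080-IDH1KD cells (IDH1 knocked down), 750/well in RPMI with 5% FBS, treated with compound 48 h at 37 degrees C. Viability by CellTiter-Glo luminescence, normalised to DMSO and no-cell wells; concentration-response curves classed.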
An asterisk follows results filed as active; ? = inconclusive; / = not tested or not shown. This is a sample that favours compounds with a hit; in the whole collection about 6.5% have one here. Unless noted, calls come from the whole dose curve; as a rule, active = well fitted curve in the direction sought with a large enough effect; inconclusive = small, poorly fitted or top-dose-only effect, or another doubt; inactive = no such curve, though single readings can be large; an effect the other way counts as inactive or inconclusive.

SMILES	TGFb SMAD3 inh	Giardia kill	IL-1B inflam inh	HepG2 tox	HT1080-NT tox	HT1080 IDH1KD tx
CN1CC=C(/C=C/c2ccc(-c3ccccc3)cc2)CC1	?	30.4	?	11.2µM*	-17.4%	-12.9%
O[C@@H]1CCCN2CCc3c([nH]c4ccccc34)[C@H]12	-1.5%	?	-4.6	-56.5%	-10.8%	6.8%
COc1ccc(/C=C/C(=O)NC(=S)NCCc2ccc(OC)c(OC)c2)cc1	5.62µM*	-2.4	31.3	6.31µM*	11.2µM*	10µM*
CC(=O)OC1CC(OC2C(O)CC(OC3C(O)CC(OC4CCC5(C)C(CCC6C5CC(O)C5(C)C(C7=CC(=O)OC7)CCC65O)C4)OC3C)OC2C)OC(C)C1OC1OC(CO)C(O)C(O)C1O (centres undefined)	1.41µM*	-5.3	-66.0*	-47.4%	0.366µM*	0.206µM*
C[C@H]1O[C@@H](O[C@H]2[C@@H](O)C[C@@H](O[C@H]3[C@@H](O)C[C@H](O[C@H]4CC[C@@]5(C)[C@H](CC[C@@H]6[C@@H]5CC[C@]5(C)[C@@H](C7=CC(=O)OC7)CC[C@]65O)C4)O[C@@H]3C)O[C@@H]2C)C[C@H](O)[C@@H]1O	0.316µM*	/	/	-48.8%	/	/
Cc1cccc(-n2c(-c3ccc([N+](=O)[O-])cc3)nc3ccccc3c2=O)c1	-4.1%	16.9	24.3	-17.9%	-1.5%	-4.1%
Cc1nnc(NC(=O)c2cccn(Cc3ccc(Cl)cc3)c2=O)s1	11.1%	/	/	7.2%	/	/
C[C@]12CC[C@@H]3c4cc(O)c(O)cc4CC[C@H]3[C@@H]1CC[C@@H]2O	?	12.8	-14.5	-20.7%	?	6.51µM*
CN1C(=O)NC(=O)/C(=C\C=C\c2ccccc2[N+](=O)[O-])C1=O	11.2µM*	0.6	-98.0*	-18.8%	?	11.6µM*
CCOP(=O)(OCC)C(O)c1ccc2c(c1)OCO2 (centres undefined)	0.7%	-29.2	0.0	1.5%	15.9%	9.7%
CCCCn1c(O)c(/C(CC)=N/N2CCCCC2c2cccnc2)c(=O)[nH]c1=S (centres undefined)	0.5%	-19.2	-63.7*	-16.8%	?	?
CCCCCN=C(N)N/N=C/c1c[nH]c2ccc(OC)cc12	?	3.4	0.0	15.8µM*	2.91µM*	5.8µM*
CC1Oc2cc3c(-c4c(O)cc(O)c5c(O)c6c(cc45)OC(C)C(C)C6=O)c(O)cc(O)c3c(O)c2C(=O)C1C (centres undefined)	14.1µM*	-82.4*	?	11.2µM*	4.61µM*	8.2µM*
O=c1c2ccccc2nc(Cc2ccccc2)n1-c1ccc(O)cc1	13.1%	0.7	-21.2	-11.2%	-27.2%	-10.7%
CC(O)C1C=CC=CC(=O)OC2CC3OC4C5OC5(C)C(O)CC4(COC(=O)C(O)C(C)CCO1)C2(C)C31CO1 (centres undefined)	0.447µM*	11.6	-100.4*	3.6%	?	/
CCCCn1c(=O)c(C(=O)Nc2ccccc2)c(O)c2ccccc21	22.0%	-23.9	17.5	-9.2%	9.2%	13.5%
COc1ccc(-c2nc3ccccc3c(=O)n2-c2ccc(OC)cc2)cc1	-4.7%	-0.5	7.2	-7.9%	0.4%	-8.1%
COC(=O)C1=C(c2ccc(-c3ccccc3)c(F)c2)C[C@@H]2CC[C@H]1N2C(=O)N1CCCCC1	?	-0.2	-12.4	-5.5%	?	20.6µM*
COc1ccc(CCNCc2cccn2C)cc1OC	-2.0%	-19.8	-4.7	-7.1%	-1.1%	1.9%

Bioassay records (PubChem)
